Each structure is given as a SMILES string. Hit rate of the full screen: of about 69,000 compounds, about 8,600 (12%) showed an effect of 50% or more. Shown is part of a subset that was picked to be rich in strong results.

The assay deals with Plasmodium berghei. Nature of the assay: Screen against P. berghei liver stage (PbLuc), transformed with Luciferase, at 10uM. The format is functional, HepG2. The note with it: tested at 10 uM.
Take `CN(C)C(=O)CN1CCC2(CCN(Cc3nccs3)CC2)C1=O`: the INHIBITION is -21.3%. Consider `O=C1CCC2(CCN(S(=O)(=O)c3ccccc3)CC2)N1CC1CC1`, for which the INHIBITION is listed as -51.6%. On to `CN(C)C(=O)NCc1nnc2n1CCN(Cc1cccs1)C2`, for which the INHIBITION came to 27.7%. The result for `NC(=O)CC1CCN(C(=O)CCOc2ccc(Cl)cc2)CC1` reads 23.2%; that for `Cc1n[nH]c(C)c1-c1cc(-c2cccc(O)c2)nc(N)c1C#N`, 57.6%. The same measure for `COc1ccc(N2CCC(N3C[C@H](NC(C)=O)[C@@H](C(C)C)C3)CC2)cc1`: 33%.

For `c1cncc(N2CCCn3nnc(CN4CCOCC4)c3C2)c1`, the INHIBITION was 7.67%. The result for `COc1ccc(S(=O)(=O)NCC(O)c2sccc2C)cc1C` (centres undefined) reads 6.34%; that for `Cc1cc(S(=O)(=O)N(C)CC(N)=O)ccc1Br`, 34.6%; that for `O=C(CCn1cnnn1)N1CCCC(CO)(CCCc2ccccc2)C1` (centres undefined), 23.1%. Turning to `Cn1ccnc1CN1CCCN(C(=O)c2ccc(Cl)o2)CC1`, the INHIBITION was determined as 29.1%. The same measure for `COC(=O)CNC(=O)N1CCN(c2nc3ccccc3n2C)CC1`: 10.7%; for `NC(=O)c1ccc(C(=O)N2CCCC(n3ccnc3)C2)s1` (centres undefined): 23.4%. In the case of `N#Cc1cccnc1OC1CCN(S(=O)(=O)c2c(F)cccc2F)CC1`, the INHIBITION is 54.6%.

Regarding `Cn1cc(CNCC2(N3CCCCC3)Cc3ccccc3C2)cn1`, the INHIBITION was 78.1%. The same measure for `O=C(CCc1ccccn1)N1CCCC1`: -8.11%; for `Cc1noc(CN2CCN(C(=O)N(C)C)CC2)n1`: 23.5%.

Take `Cn1nccc1CNC(=O)CCn1nc(C(F)(F)F)cc1C1CC1`: the INHIBITION is recorded as -49.3%. The same measure for `CCc1noc(CN2CCN(Cc3cccs3)CC2)n1`: 3.73%. Turning to `CCCNC(=O)CCC(=O)N1CCC(c2noc3cc(F)ccc23)CC1`, the INHIBITION is 21.8%. In the case of `Cc1ncc(C(=O)N2CCCC(C(=O)c3nccn3C)C2)c(O)n1` (centres undefined), the INHIBITION was determined as -6.01%.

In the case of `CCOc1cccc(CCNC(=O)Cc2cccc(O)c2)n1`, the INHIBITION is on record as 37.2%. The same measure for `Cc1ccc(NS(=O)(=O)c2cnn(-c3ccccc3)c2)c(C(=O)O)c1`: 22.5%.

In the case of `Cn1nc2c(cc1=O)CN(Cc1nc(-c3cccs3)no1)CC2`, the INHIBITION is reported as 26.1%. The same measure for `COc1c(CNCCNC(=O)c2ccc(C)cc2)c(C)nn1C`: 52.7%; for `c1nnc(Nc2cncc(C3CCCN3CC3CC3)n2)s1` (centres undefined): 11.8%. The same measure for `O=C(c1cc(C2CC2)on1)N1C[C@@H]2COC[C@]2(COc2cccnc2)C1`: 72%.

For `Cc1nc(N2CCCC2)nc2c1CN(C(C)C)CC2`, the INHIBITION was -10.4%. Turning to `CC(CNS(C)(=O)=O)c1ccc(F)c(F)c1` (centres undefined), the INHIBITION is on record as 60.4%.

For the compound `CCc1cc(CN(C)Cc2nc(-c3ccc(OC)cc3F)oc2C)on1`, the INHIBITION was 39.9%. The result for `O=c1c2cn[nH]c2nc(SCCN2CCOCC2)n1-c1ccccc1` reads 21.5%; that for `CC(C)C1=NOC2(CCN(Cc3c[nH]c4ccccc34)CC2)C1`, 75.6%; that for `CCc1ccc(-n2nnc(C(=O)O)c2-c2ccncc2)cc1`, 6%.

Turning to `CC(C)N(CC(N)=O)C(=O)CCC(=O)c1ccc(F)cc1F`, the INHIBITION is reported as 23.7%. For `CCc1nnc(CN(C)c2nccc(N3CCCC(O)C3)n2)o1` (centres undefined), the INHIBITION was determined as 42.1%. The result for `O=C([C@@H]1CSCN1)N1CC2(CCNCC2)c2cc(Cl)ccc21` reads 38.5%; that for `CN1CC2(CCCN(Cc3ccc(Oc4ccccc4)cc3)C2)OC1=O` (centres undefined), 55%; that for `COc1cccc(N2CCC(CNCc3cccc(C#N)c3)C2)c1` (centres undefined), 26.4%. As for `CN1CCC2(CC1)C(=O)N(c1cccnc1)c1ccc(F)cc12`, the INHIBITION is recorded as -45.8%. The same measure for `Cc1occc1CNC(=O)NCCN(C)C1CCCC1`: 16.8%; for `COCCN1CCC(CNC(=O)C2(c3ccc(Br)cc3)CCCC2)C1` (centres undefined): 52.5%.

Take `COCCN1CCC1c1cc(NC2CCCC2)nc(C)n1` (centres undefined): the INHIBITION is 4.41%.

Consider `Cc1csc(N2CCCN(C(=O)CCN3CCCC3=O)CC2)n1`, for which the INHIBITION is recorded as -21.8%.

`Cn1cc2ncn([C@H]3CCN(Cc4ccccc4)C3)c(=O)c2n1`: the INHIBITION is recorded as -25.1%. Take `CN(C)CCN1C(=O)CCC12CCN(Cc1cccs1)CC2`: the INHIBITION was 29.7%. The result for `Cc1nn(CC(C)C)c(N(C)C)c1CNCc1cc2ccccc2[nH]1` reads 67.3%.

As to `O=C(c1ccco1)N1CC[C@@H]2[C@H]1CCC(=O)N2c1ccccc1`, the INHIBITION amounted to 30.3%. In the case of `Cc1ccc(NC(=O)c2ncc(C(N)=O)cc2Cl)cc1F`, the INHIBITION stood at -10.8%. The same measure for `COCCN1CCC2(CC1)CC1(CCN(S(C)(=O)=O)CC1)N(C)C2=O`: 40.8%; for `CCN1CCOCC12CCN(C(=O)C1CCC1)CC2`: -22.1%; for `CCc1ncnc(N2CCOCC2C(N)=O)c1F` (centres undefined): -4.95%.

Regarding `COCCN1CCC2(CCN(c3ncccn3)CC2)C1=O`, the INHIBITION is given as 34.6%. For the compound `Cc1ccc2nc(C(=O)N3CCCC[C@]4(C)NC(=O)CCC[C@H]34)cn2c1`, the INHIBITION is listed as -56.2%. For `Cc1csc2c(N3CCC(NCCCC4CCOC4)CC3)ncnc12` (centres undefined), the INHIBITION worked out at 55.8%.
